# Measurements as given in PubChem BioAssay (EPA / NIEHS).
# Activity calls are given as the source filed them. The calls were made as follows: active = hit-call score of the fitted dose curve at least 0.9, where 1 is the maximum; inactive = score below 0.9.
# What was measured:
# Conditions in all cases: mRNA level, 48 h; actives raise or lower the signal
# [1] = read-out: MicroRNA 122 (MIR122), gene 406906; assay: LTEA_HepaRG_MIR122: Life Technologies and Expression Analysis (LTEA) Assay for MicroRNA 122 (MIR122) using HepaRG (AID 2283516); also: the transcript read is the microRNA miR-122
# Summary of the method: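 Expression measured by microfluidic qRT-PCR with three housekeeping genes for normalisation, after 48 h treatment of HepaRG cultures. Eight concentrations (top 100 uM, half-log steps, 0.5% DMSO vehicle) in duplicate; gain or loss fitted relative to vehicle.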
# [2] = read-out: matrix metalloproteinase-10 (MMP10), MMP10 (gene 4319); assay: LTEA_HepaRG_MMP10: Life Technologies and Expression Analysis (LTEA) Assay for matrix metalloproteinase-10 (MMP10) using HepaRG (AID 2283517)
# Summary of the method: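 Transcript levels come from Fluidigm qRT-PCR normalized to three housekeeping genes, with curves fitted bidirectionally against 0.5% DMSO. Human HepaRG cells were dosed for 48 hours at concentrations up to 100 uM.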
# MYC, MYC (gene 4609) = assay: LTEA_HepaRG_MYC: Life Technologies and Expression Analysis (LTEA) Assay for MYC using HepaRG (AID 2283518)
# Summary of the method: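 qRT-PCR read-out of MYC transcript (Fluidigm TaqMan, housekeeping-normalized) after 48 h chemical exposure of HepaRG cells; eight concentrations, top 100 uM, half-log steps. Bidirectional curve fitting against 0.5% DMSO vehicle baseline.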
# [3] = read-out: matrix metalloproteinase-3 (MMP3), MMP3 (gene 4314); assay: LTEA_HepaRG_MMP3: Life Technologies and Expression Analysis (LTEA) Assay for matrix metalloproteinase-3 (MMP3) using HepaRG (AID 2283519)
# Summary of the method: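 qRT-PCR read-out of MMP3 mRNA (normalised to three housekeeping genes) in HepaRG liver cells after 48 h chemical exposure; 8-point half-log series, top 100 uM, 0.5% DMSO vehicle. Bidirectional curve fitting against DMSO baseline.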
# [4] = read-out: Paternally Expressed 10 (PEG10), PEG10 (gene 23089); assay: LTEA_HepaRG_PEG10: Life Technologies and Expression Analysis (LTEA) Assay for Paternally Expressed 10 (PEG10) using HepaRG (AID 2283520);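 as to AC50: differentiated HepaRG human liver cells in serum-free induction medium with 0.5% DMSO; PEG10 transcript by qRT-PCR normalised to ACTB GAPDH and POLR2A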
# Summary of the method: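 PEG10 transcript measured by Fluidigm qRT-PCR, normalized to three housekeeping genes, in HepaRG cells treated 48 h (highest 100 uM, half-log steps, 0.5% DMSO vehicle). Cells plated 48 h before switching to serum-free induction medium.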
# [5] = read-out: Nuclear factor NF-kappa-B p105 subunit (Homo sapiens) (UniProt P19838); assay: LTEA_HepaRG_NFKB1: Life Technologies and Expression Analysis (LTEA) Assay for Nuclear Factor Kappa B Subunit 1 (NFKB1) using HepaRG (AID 2283521);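 as to outcome: differentiated human HepaRG liver cells in serum-free induction medium; TaqMan qRT-PCR transcript normalised to ACTB GAPDH and POLR2A housekeeping genes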
# Summary of the method: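 Human HepaRG cells receive eight half-log concentrations, highest 100 uM, for 48 h. NFKB1 expression is then quantified by qRT-PCR and analysed for up- or down-regulation relative to 0.5% DMSO vehicle.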
# [6] = read-out: Protein phosphatase 2A (PPP2R4), PTPA (gene 5524); assay: LTEA_HepaRG_PPP2R4: Life Technologies and Expression Analysis (LTEA) Assay for Protein phosphatase 2A (PPP2R4) using HepaRG (AID 2283522)
# Summary of the method: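 Expression was quantified by Fluidigm qRT-PCR normalised to three housekeeping genes after 48 h treatment. Human HepaRG cells received an 8-point series from 100 µM downward by half-logs, in duplicate with 0.5% DMSO vehicle and 1 mM phenobarbital as induction control.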
# [7] = read-out: Phosphatase and tensin (PTEN), PTEN (gene 5728); assay: LTEA_HepaRG_PTEN: Life Technologies and Expression Analysis (LTEA) Assay for Phosphatase and tensin (PTEN) using HepaRG (AID 2283523)
# Summary of the method: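 HepaRG, 48 h exposure, 8-pt half-log series from 100 uM top, 0.5% DMSO vehicle, duplicates. Readout: Fluidigm qRT-PCR of PTEN transcript; housekeeping normalization (ACTB, GAPDH, POLR2A). Gain or loss fitted relative to DMSO baseline.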
# [8] = read-out: solute carrier (SLC22A1), SLC22A1 (gene 6580); assay: LTEA_HepaRG_SLC22A1: Life Technologies and Expression Analysis (LTEA) Assay for solute carrier (SLC22A1) using HepaRG (AID 2283524);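 as to AC50: differentiated human HepaRG liver cells in serum-free induction medium; TaqMan qRT-PCR normalized to ACTB GAPDH and POLR2A housekeeping genes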
# Summary of the method: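 qRT-PCR readout (TaqMan, Fluidigm arrays) of SLC22A1 transcript, normalized to three housekeeping genes; bidirectional curve fit relative to 0.5% DMSO vehicle. Differentiated human HepaRG cells, 48 h chemical exposure, top concentration 100 uM, half-log steps, eight points.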
# [9] = read-out: Pyruvate Dehydrogenase Kinase 4 (PDK4), PDK4 (gene 5166); assay: LTEA_HepaRG_PDK4: Life Technologies and Expression Analysis (LTEA) Assay for Pyruvate Dehydrogenase Kinase 4 (PDK4) using HepaRG (AID 2283525)
# Summary of the method: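 HepaRG (human liver line), 48 h chemical exposure, 8-pt half-log CRC top 100 uM, 0.5% DMSO vehicle, duplicates. Readout: TaqMan qRT-PCR of PDK4 mRNA, housekeeping-normalized; gain/loss fit relative to DMSO baseline.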
# Nuclear factor NF-kappa-B p105 subunit (Homo sapiens), sequence (P19838 whole entry, looked up): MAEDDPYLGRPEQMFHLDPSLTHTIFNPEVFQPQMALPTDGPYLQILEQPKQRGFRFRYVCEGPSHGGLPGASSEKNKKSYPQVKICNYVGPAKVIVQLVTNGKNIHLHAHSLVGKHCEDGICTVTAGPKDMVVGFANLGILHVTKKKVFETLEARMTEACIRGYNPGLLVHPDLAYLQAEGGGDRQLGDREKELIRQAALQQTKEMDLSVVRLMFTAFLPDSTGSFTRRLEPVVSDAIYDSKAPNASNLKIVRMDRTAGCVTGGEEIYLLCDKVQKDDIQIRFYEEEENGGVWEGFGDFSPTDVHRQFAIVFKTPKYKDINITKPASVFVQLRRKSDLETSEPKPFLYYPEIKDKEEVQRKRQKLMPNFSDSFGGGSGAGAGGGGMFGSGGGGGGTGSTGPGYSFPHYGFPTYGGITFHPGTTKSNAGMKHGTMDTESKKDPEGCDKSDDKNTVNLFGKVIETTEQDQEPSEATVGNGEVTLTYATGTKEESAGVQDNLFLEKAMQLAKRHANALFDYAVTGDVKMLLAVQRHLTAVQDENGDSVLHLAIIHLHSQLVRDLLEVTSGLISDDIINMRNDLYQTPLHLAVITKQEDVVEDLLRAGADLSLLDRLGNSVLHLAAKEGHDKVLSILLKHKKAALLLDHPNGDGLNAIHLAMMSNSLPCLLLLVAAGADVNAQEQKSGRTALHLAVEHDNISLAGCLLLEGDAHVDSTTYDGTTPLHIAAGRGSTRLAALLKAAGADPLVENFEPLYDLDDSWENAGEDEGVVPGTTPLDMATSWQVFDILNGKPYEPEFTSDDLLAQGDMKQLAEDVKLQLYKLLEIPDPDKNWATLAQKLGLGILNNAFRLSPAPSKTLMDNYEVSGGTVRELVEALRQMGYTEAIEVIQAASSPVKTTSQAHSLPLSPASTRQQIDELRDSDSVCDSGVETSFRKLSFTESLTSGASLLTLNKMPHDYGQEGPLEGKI
SMILES,outcome [1],outcome [2],"outcome (MYC, MYC (gene 4609))",outcome [3],outcome [4],outcome [5],outcome [6],outcome [7],outcome [8],AC50 [9],AC50 [8],outcome [9],AC50 [1],AC50 [2],"AC50 (MYC, MYC (gene 4609))",AC50 [6],AC50 [7],AC50 [5],AC50 [4],AC50 [3]
O=C(O)c1ccccc1C(=O)OCc1ccccc1,inactive,inactive,inactive,inactive,inactive,inactive,inactive,inactive,inactive,28.6 µM (active),,,,,,,,,,
C[C@]12CC[C@@H]3c4ccc(O)cc4CC[C@H]3[C@@H]1CCC2=O,inactive,inactive,inactive,inactive,inactive,inactive,inactive,inactive,,,33.3 µM (active),inactive,,,,,,,,
Cc1cn([C@H]2C[C@H](N=[N+]=[N-])[C@@H](CO)O2)c(=O)[nH]c1=O,inactive,inactive,inactive,inactive,inactive,inactive,inactive,inactive,inactive,,,inactive,,,,,,,,
Clc1ccccc1C(c1ccccc1)(c1ccccc1)n1ccnc1,,,,inactive,inactive,inactive,,,,28.3 µM (active),23.1 µM (active),,17.3 µM (active),25.2 µM (active),20.5 µM (active),92.2 µM (active),87.2 µM (active),,,
CCN(Cc1cccc(S(=O)(=O)O)c1)c1ccc(C(=C2C=CC(=[N+](CC)Cc3cccc(S(=O)(=O)O)c3)C=C2)c2ccccc2S(=O)(=O)[O-])cc1,inactive,inactive,inactive,inactive,inactive,inactive,inactive,inactive,inactive,,,inactive,,,,,,,,
CN1C(=O)CC[C@H]1c1cccnc1,inactive,inactive,inactive,inactive,inactive,inactive,inactive,inactive,inactive,,,inactive,,,,,,,,
CCN(CC)C(=O)c1cc(S(=O)(=O)Cc2ccccc2)c(N2CCC(c3ccccc3)CC2)cc1N(CC)CCN(C)C,,,inactive,inactive,inactive,,inactive,,inactive,,,inactive,30.5 µM (active),30.5 µM (active),,,22.9 µM (active),28.1 µM (active),,
CCCCCCCCCCCO,inactive,inactive,inactive,inactive,inactive,inactive,inactive,inactive,inactive,,,inactive,,,,,,,,
CC[C@H](NC(=O)c1cc(F)ccc1NS(=O)(=O)c1cccc2cccnc12)c1ccccc1,,inactive,inactive,inactive,,inactive,inactive,inactive,,,50.8 µM (active),inactive,47.8 µM (active),,,,,,19.1 µM (active),
O=C1CCC(C2CCCCC2)CC1,inactive,inactive,inactive,inactive,inactive,inactive,inactive,inactive,inactive,,,inactive,,,,,,,,
Cc1cc(F)ccc1-c1cc(N2CC[C@@H](O)[C@H]2CO)ncc1N(C)C(=O)C(C)(C)c1cc(C(F)(F)F)cc(C(F)(F)F)c1,,,,inactive,inactive,inactive,,,,,20.7 µM (active),inactive,9.28 µM (active),68.7 µM (active),17.3 µM (active),21.5 µM (active),66.4 µM (active),,,
CCCCCCCC[Si](OCC)(OCC)OCC,inactive,inactive,inactive,inactive,inactive,inactive,inactive,inactive,inactive,,,inactive,,,,,,,,
CC(O)CC(C)(C)O (stereo not given),inactive,inactive,inactive,inactive,inactive,inactive,inactive,inactive,inactive,,,inactive,,,,,,,,
CC(C)(c1cc(Br)c(O)c(Br)c1)c1cc(Br)c(O)c(Br)c1,inactive,inactive,,inactive,inactive,inactive,inactive,,,88.9 µM (active),53.4 µM (active),,,,89.5 µM (active),,72.7 µM (active),,,
CCCCCc1ccc(N)cc1,inactive,inactive,inactive,inactive,inactive,inactive,inactive,inactive,inactive,,,inactive,,,,,,,,
c1ccc2n[nH]nc2c1,inactive,inactive,inactive,inactive,inactive,inactive,inactive,inactive,inactive,,,inactive,,,,,,,,
Cc1occc1C(=O)Nc1ccc(C(=O)N2CCC(F)(F)/C(=C\C(=O)N3CCC(N4CCCCC4)CC3)c3ccccc32)cc1,,inactive,inactive,inactive,,inactive,inactive,inactive,,50.3 µM (active),32.2 µM (active),,31.2 µM (active),,,,,,48 µM (active),
COc1cc(C(=O)NC2CCN(C)CC2)ccc1Nc1ncc2c(n1)N(C1CCCC1)CC(F)(F)C(=O)N2C,inactive,,,,inactive,,,,,22.2 µM (active),5.56 µM (active),,,26.3 µM (active),14.7 µM (active),11.9 µM (active),12 µM (active),11.7 µM (active),,4.65 µM (active)
CCCCCCCCOC(=O)c1cc(O)c(O)c(O)c1,inactive,inactive,inactive,inactive,inactive,inactive,inactive,inactive,inactive,,,inactive,,,,,,,,

SMILES,outcome [1],outcome [2],"outcome (MYC, MYC (gene 4609))",outcome [3],outcome [4],outcome [5],outcome [6],outcome [7],outcome [8],AC50 [9],AC50 [8],outcome [9],AC50 [1],AC50 [2],"AC50 (MYC, MYC (gene 4609))",AC50 [6],AC50 [7],AC50 [5],AC50 [4],AC50 [3]
O=C(Nc1ccc(Cl)cc1)Nc1ccc(Cl)c(Cl)c1,inactive,,,,,,,,,27 µM (active),17.4 µM (active),,,27.6 µM (active),28.6 µM (active),21.3 µM (active),22.2 µM (active),12.2 µM (active),21.8 µM (active),28.1 µM (active)
COc1ccc2cc(S(=O)(=O)N[C@H](CC(=O)N[C@H](Cc3ccc(CN4[C@H](C)CCC[C@@H]4C)cc3)C(=O)N(C)C(C)C)c3ccc4c(c3)OCO4)ccc2c1,,,,inactive,,,,,,86.6 µM (active),26.4 µM (active),,11.4 µM (active),24.3 µM (active),24.7 µM (active),34.3 µM (active),15 µM (active),31.2 µM (active),11.5 µM (active),
O=C(O)Cn1c(=O)n(Cc2ccc(Br)cc2F)c(=O)c2ccc(Cl)cc21,inactive,inactive,inactive,inactive,inactive,inactive,inactive,inactive,inactive,38.8 µM (active),,,,,,,,,,
O=c1ccc2ccccc2o1,inactive,inactive,inactive,inactive,inactive,inactive,inactive,inactive,inactive,,,inactive,,,,,,,,
CCOC(=O)O[C@H](C)OC(=O)c1ccc2c(c1)cc(C(=O)NC1CCN(C(C)C)CC1)n2Cc1cc(-c2ccc(Cl)s2)on1,inactive,inactive,inactive,,inactive,inactive,inactive,inactive,inactive,,,inactive,,,,,,,,47.2 µM (active)
NCc1cccc(C2CCN(C(=O)c3ccc(C#Cc4ccccc4F)o3)CC2)c1,,inactive,inactive,inactive,,inactive,inactive,inactive,,64.9 µM (active),92.6 µM (active),,97.8 µM (active),,,,,,24.7 µM (active),
O=C(O)Cc1cc(I)c(Oc2ccc(O)c(I)c2)c(I)c1,inactive,,,inactive,,,inactive,inactive,,0.00367 µM (active),78.8 µM (active),,,81 µM (active),91.3 µM (active),,,71.8 µM (active),0.558 µM (active),
CC[C@@H]1C[C@H](N(Cc2cc(C(F)(F)F)cc(C(F)(F)F)c2)C(C)=O)c2cc(C(F)(F)F)ccc2N1C(=O)OC(C)C,inactive,inactive,inactive,inactive,,inactive,inactive,inactive,inactive,,,inactive,,,,,,,11.6 µM (active),
CCCC(=O)OCCC(C)C,inactive,inactive,inactive,inactive,inactive,inactive,inactive,inactive,inactive,,,inactive,,,,,,,,
Cc1ccc2oc(CN(Cc3ccccc3)C(=O)Nc3c(F)cc(F)cc3F)c(-c3ccc(Cl)cc3)c2c1,inactive,inactive,,inactive,inactive,inactive,inactive,inactive,,,44.2 µM (active),inactive,,,44.2 µM (active),,,,,
O=c1c(-c2ccc(O)cc2)coc2cc(O)cc(O)c12,inactive,inactive,inactive,inactive,inactive,inactive,inactive,inactive,inactive,,,inactive,,,,,,,,
CN(C[C@@H](CC[N+]12CCC(C3CCCCC3)(CC1)CC2)c1ccc(Cl)c(Cl)c1)C(=O)c1cc(C(F)(F)F)cc(C(F)(F)F)c1,,,,inactive,,,,,,82.4 µM (active),22.4 µM (active),,12.7 µM (active),9.43 µM (active),87.2 µM (active),76.2 µM (active),71.1 µM (active),89.7 µM (active),28.7 µM (active),
CCCCCCCCCC(=O)O,inactive,inactive,inactive,inactive,inactive,inactive,inactive,inactive,inactive,,,inactive,,,,,,,,
O=c1[nH]sc2ccccc12,inactive,inactive,inactive,inactive,inactive,inactive,inactive,inactive,inactive,,,inactive,,,,,,,,
COCC(C)OCC(C)OCC(C)O (stereo not given),inactive,inactive,inactive,inactive,inactive,inactive,inactive,inactive,inactive,,,inactive,,,,,,,,
O=C1c2ccccc2C(=O)N1CCc1noc(-c2ccc(CN3CCCCCC3)s2)n1,inactive,inactive,inactive,inactive,,inactive,inactive,inactive,inactive,,,inactive,,,,,,,42.2 µM (active),
Oc1ccc2ccccc2c1,inactive,inactive,inactive,inactive,inactive,inactive,inactive,inactive,inactive,,,inactive,,,,,,,,
CCCCCCCCOc1ccc(C(=O)c2ccccc2)c(O)c1,inactive,inactive,inactive,inactive,inactive,inactive,inactive,inactive,inactive,,,inactive,,,,,,,,
